The record followed here is PubChem BioAssay (NCATS).

Records with an inconclusive call do not appear. The source made the active and inactive calls. Unless noted, calls follow the shape of the dose curve; as a rule, active = well fitted curve in the direction sought with a large enough effect; inconclusive = small, poorly fitted or top-dose-only effect, or another doubt; inactive = no such curve, though single readings can be large; an effect the other way counts as inactive or inconclusive.

Test [1] is described as follows: qHTS Assay for Lipid Storage Modulators (AID 1519; calls by dose curve; as to activity change, negative = inhibition: % is scaled to controls: 0 for no effect and ±100 for the full control effect). The note with it: Drosophila S3 cells, BODIPY lipid droplet/cell ratio, laser cytometry, cells loaded with oleic acid. The method, boiled down: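 Cells seeded at 5,000 per well were treated with compounds over a concentration series and loaded with oleic acid (400 uM, as added). Lipid droplet fluorescence (488 nm excitation, 500-530 nm channel) was read by laser-scanning cytometry and normalized to 20 uM Triacsin C.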

Test [2] concerns the target alpha-glucosidase (Oryza sativa, rice) (UniProt Q653V4). In words: Counterscreen for Glucocerebrosidase Inhibitors: qHTS Assay for Rice alpha-Glucosidase at pH 5.0 (AID 997).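 Also: 0% = full activity with enzyme and -100% = basal without enzyme.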 The note with it: rice alpha-glucosidase enzyme activity; series mostly up to 76.9 µM. The method, boiled down: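 Endpoint fluorogenic assay at pH 5.0: compounds (0.7 nM to 77 uM) titrated against 4 nM rice enzyme and 400 uM 4-MU-alpha-glucoside for 20 min at room temperature; NaOH/glycine stop, read ex 365/em 440 nm, Hill-fitted AC50.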

The target in test [3] is DNA repair nuclease/redox regulator APEX1 (Homo sapiens) (UniProt P27695). The test is described as follows: qHTS Validation Assay for Inhibitors of the Human Apurinic/apyrimidinic Endonuclease 1 (APE1) (AID 1705;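 also: TAMRA fluorescence gain over two minutes as APE1 cuts a quenched THF abasic duplex; % is scaled to controls: 0 for no effect and ±100 for the full control effect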). The note with it: purified APE1 endonuclease activity, fluorescence, titration; series mostly up to 57.1 µM. Summed up: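 Human APE1 was preincubated with compound for 15 min at room temperature, then 50 nM (final) THF-abasic double-stranded DNA substrate bearing 5'-TAMRA and 3'-BHQ-2 was added. Incision-driven fluorescence rise (ex 525/em 598 nm) was read kinetically.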

Test [4] in a line: Counterscreen for APE1 Inhibitors: Fluorescent Dye Displacement Validation Assay (AID 1707).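 Also: plate controls were ThO with dsDNA and no compound for no effect and ThO without dsDNA for full effect.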 As to conditions: fluorescent dye displacement from DNA; series mostly up to 57.1 µM. Summed up: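 Counterscreen flags promiscuous DNA binders: compounds displacing ThO from duplex DNA (abasic THF site, 50 nM) reduce 540 nm emission (480 nm excitation). ThO 250 nM final; Tris-HCl pH 7.5 with NaCl, MgCl2 and Tween-20.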

The target of test [5] is Endonuclease 4 (Escherichia coli (strain K12)) (UniProt P0A6C1). The test is described as follows: Counterscreen for APE1 Inhibitors: qHTS Validation Assay for Inhibitors of Endonuclease IV (AID 1708). Also: % is scaled to controls: 0 for no effect and ±100 for the full control effect. As to conditions: E. coli endonuclease IV, DNA cleavage fluorescence; series mostly up to 57.1 µM. Summed up:
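Incision of a double-stranded 50 nM TAMRA/BHQ-2 abasic substrate was followed kinetically (525/598 nm, reads every 60 s) after 15 min enzyme–compound preincubation with 2 nM EndoIV in pH 7.5 Tris buffer with MgCl2, DTT and Tween-20; concentration-response format.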

A short description of test [6]: Validation of Assay for Modulators of Lamin A Splicing (AID 1459; active = well fitted curve in the direction sought with a large enough effect in the signal ratio; the % refers to the signal ratio;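 also: cells exposed to compound for two days before reading; 0% is about no effect; ratio rise marks activators and ratio drop marks inhibitors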). As to conditions: Lamin A splicing dual RFP/GFP fluorescence reporter; series mostly up to 9.22 µM. The method, boiled down:
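S3 HeLa cells stably expressing a lamin A-EGFP splicing minigene and DsRed2 were seeded at 600 cells/well in Opti-MEM with 2% FBS, pin-dosed, and incubated 48 hrs at 37 °C, 5% CO2. Laser-scanning cytometry (488 nm) gave GFP/RFP total intensity ratio.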

Test [7] can be described thus: qHTS for differential inhibitors of proliferation of Plasmodium falciparum line 7G8 (AID 1815).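 Also: parasite growth measured after three days of incubation.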 Also: potency is read from the fitted curve at half-maximal effect.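 As to activity change, negative = inhibition: plate controls were vehicle wells for no effect and reference inhibitor wells for full effect.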 The note with it: Plasmodium falciparum 7G8 proliferation inhibition; series mostly up to 28.7 µM.
The nature of test [8]: qHTS for differential inhibitors of proliferation of Plasmodium falciparum line GB4 (AID 1816).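 Also: parasite growth measured after 72 h incubation.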 Also: potency is read from the fitted curve at half-maximal effect.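 As to activity change, negative = inhibition: 0% = vehicle DMSO and -100% = reference inhibitor.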 The note with it: Potency: Plasmodium falciparum GB4 proliferation inhibition; series mostly up to 28.7 µM.
The nature of test [9]: qHTS for differential inhibitors of proliferation of Plasmodium falciparum line 3D7 (AID 1876).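 Also: parasite growth measured after three days of culture; 0% = vehicle wells and -100% = reference inhibitor wells.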 The note with it: P. falciparum 3D7 proliferation inhibition; series mostly up to 28.7 µM.
Where [10] appears, read: measured here: cell count channel max response.
The mark [11] stands for this setting: measured here: lipid channel max response.

DNA repair nuclease/redox regulator APEX1 (Homo sapiens), sequence (P27695 whole entry, looked up): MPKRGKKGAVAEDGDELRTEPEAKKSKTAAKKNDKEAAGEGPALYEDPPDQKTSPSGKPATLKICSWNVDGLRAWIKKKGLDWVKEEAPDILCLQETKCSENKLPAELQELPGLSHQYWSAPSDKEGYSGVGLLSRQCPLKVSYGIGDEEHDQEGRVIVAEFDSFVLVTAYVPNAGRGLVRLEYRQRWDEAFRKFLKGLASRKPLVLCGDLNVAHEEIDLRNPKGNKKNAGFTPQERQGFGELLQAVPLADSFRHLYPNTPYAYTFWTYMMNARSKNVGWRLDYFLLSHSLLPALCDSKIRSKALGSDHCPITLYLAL

For the compound `CCCOc1cc(N)ccc1C(=O)OCCN(CC)CC`, the activity change, negative = inhibition in test [1] (at 25.7 µM (top of the series)) was -0.11% (inactive). Further, the max response is -10.4% in [1] (setting [10]) and -6.99% in [1] (setting [11]).

For `C[C@@](Cc1ccc(O)c(O)c1)(NN)C(=O)O`, the compound was called inactive in [2], in test [3], in [4] and in test [5]. The activity change, negative = inhibition in test [1] (at 57.5 µM (top of the series)) was -0.657% (inactive). Further, the figures for the max response in test [1] (setting [10]) and in test [1] (setting [11]) were -17.5% and -16%, respectively.

Consider `CN1C(=O)OC(C)(C)C1=O`, for which, in [1] (at 25.7 µM (top of the series)), the activity change, negative = inhibition is 0.553% (inactive). Also, the max response in test [1] (setting [10]) turned out to be 9.38%; in test [1] (setting [11]), 10.6%.

Regarding `CC(=O)Oc1cccc(C(=O)O)c1OC(C)=O`, the activity change, negative = inhibition in [1] (at 57.5 µM (top of the series)) is 4.19% (inactive). Moreover, the max response in [1] (setting [10]) is 10.5%; in [1] (setting [11]), 12%.

Consider `CCSc1ccc2c(c1)N(CCCN1CCN(C)CC1)c1ccccc1S2`, for which the activity change, negative = inhibition in [1] (at 25.7 µM (top of the series)) was -4.9% (inactive). Besides, the values for the max response in test [1] (setting [10]) and in [1] (setting [11]) were -20.1% and -23.8%, respectively.

For the compound `CC1CCC(NC(=O)N(CCCl)N=O)CC1` (stereo not given), the activity change, negative = inhibition in [1] (at 57.5 µM (top of the series)) was 0.815% (inactive). Besides, the max response was determined as 10.3% in [1] (setting [10]) and 12.2% in test [1] (setting [11]).

`CC1CCCC(C)N1NC(=O)c1ccc(Cl)c(S(N)(=O)=O)c1` (stereo not given): the activity change, negative = inhibition in test [1] (at 57.5 µM (top of the series)) was 2.67% (inactive). Moreover, the max response was found to be 17.3% in test [1] (setting [10]) and 23.6% in test [1] (setting [11]).

For `CC(=O)Oc1cccc2c1C(=O)c1c(OC(C)=O)cc(C(=O)O)cc1C2=O`, the activity change, negative = inhibition in test [1] (at 57.5 µM (top of the series)) was 13.8% (inactive). The max response stood at 25.9% in [1] (setting [10]) and 41.9% in test [1] (setting [11]).

For the compound `CC[C@H]1OC(=O)[C@H](C)[C@@H](O[C@H]2C[C@@](C)(OC)[C@@H](O)[C@H](C)O2)C(C)[C@@H](O[C@@H]2O[C@H](C)C[C@H](N(C)C)[C@@H]2O)[C@](C)(OC)C[C@@H](C)C(=O)[C@H](C)[C@@H](O)[C@]1(C)O` (stereo not given in full), the activity change, negative = inhibition in [1] (at 57.5 µM (top of the series)) was 7.44% (inactive). Also, the max response was found to be 9.53% in [1] (setting [10]) and 18.8% in test [1] (setting [11]).

Consider `CN1CCc2c(c3ccccc3n2Cc2ccccc2)C1`, for which the activity change, negative = inhibition in test [1] (at 25.7 µM (top of the series)) was -1.45% (inactive). Further, the max response is 1.19% in test [1] (setting [10]) and 1.48% in test [1] (setting [11]).

Consider `Cc1ncc(C[n+]2csc(CCO)c2C)c(N)n1`, for which, in test [1] (at 25.7 µM (top of the series)), the activity change, negative = inhibition is -1.32% (inactive). The max response in test [1] (setting [10]) stood at 9.62%; in test [1] (setting [11]) it was 7.5%.

`O=c1[nH]c(=O)n([C@H]2C[C@H](O)[C@@H](CO)O2)cc1/C=C/Br`: the compound was classed as inactive in [6], in test [3], in [4], in test [5] and in test [9]. Moreover, the Potency entry in [7] and in test [8] was “inactive” each time.

With `O=C1c2ccccc2C(=O)c2c1ccc(O)c2O`, in test [1] (at 57.5 µM (top of the series)), the activity change, negative = inhibition was 15% (inactive). In addition, the figures for the max response in test [1] (setting [10]) and in test [1] (setting [11]) were 2.35% and 20.3%, respectively.

As to `O=C(O)CCC(=O)c1ccc(-c2ccccc2)cc1`, the activity change, negative = inhibition in [1] (at 25.7 µM (top of the series)) is 2.12% (inactive). In addition, the max response is -6.39% in test [1] (setting [10]) and -2.43% in test [1] (setting [11]).

Take `O=C1NCCN1c1ncc([N+](=O)[O-])s1`: the activity change, negative = inhibition in test [1] (at 25.7 µM (top of the series)) is -0.923% (inactive). In addition, the figures for the max response in test [1] (setting [10]) and in test [1] (setting [11]) were 0.859% and -3.74%, respectively.

As for `Cc1cccc(C)c1NC(=O)C1CCCCN1C` (stereo not given), in [1] (at 57.5 µM (top of the series)), the activity change, negative = inhibition is 7.8% (inactive). Also, the max response was 19% in test [1] (setting [10]) and 29.6% in [1] (setting [11]).

In the case of `NCC(O)CC(=O)O` (stereo not given), in [1] (at 57.5 µM (top of the series)), the activity change, negative = inhibition is 7.57% (inactive). Besides, the results for the max response in test [1] (setting [10]) and in test [1] (setting [11]) were 11% and 22.3%, respectively.

Regarding `Cc1cc(C)c(NC(=O)C[C@H](CC(=O)O)c2cccc3ccccc23)c(C(=O)N2CCC3(CCCC3)CC2)c1`, the outcome in test [2], in test [6], in [3], in [4] and in [5] was inactive. Also, the figures for the Potency in [7] and in test [8] were 12.6 µM (active) and 11.2 µM (active), respectively.

In the case of `CNC(=O)c1c(I)c(C(=O)NCC(=O)Nc2c(I)c(C(=O)O)c(I)c(C(=O)NCCO)c2I)c(I)c(N(C)C(C)=O)c1I`, the activity change, negative = inhibition in test [1] (at 25.7 µM (top of the series)) was -2.02% (inactive). Further, the results for the max response in test [1] (setting [10]) and in test [1] (setting [11]) were -4.35% and -10.2%, respectively.

Take `O=C(NCCNCC(O)COc1ccc(O)cc1)N1CCOCC1` (stereo not given): the outcome in test [6], in test [3], in [4], in [5] and in [9] was inactive. In test [1] (at 57.5 µM (top of the series)), the activity change, negative = inhibition was -2.06% (inactive). For the same compound, the results for the max response in [1] (setting [10]) and in test [1] (setting [11]) were -28.3% and -30.3%, respectively. Moreover, the Potency entry in test [7] and in [8] was “inactive” each time.

Regarding `COc1cc(S(C)=O)ccc1-c1nc2ncccc2[nH]1` (stereo not given), the activity change, negative = inhibition in test [1] (at 25.7 µM (top of the series)) is 0.171% (inactive). For the same compound, the max response in [1] (setting [10]) was -21.2%; in [1] (setting [11]), -18.4%.

Take `CC1(C)S[C@@H]2[C@H](NC(=O)C3(N)CCCCC3)C(=O)N2[C@H]1C(=O)O`: in test [1] (at 25.7 µM (top of the series)), the activity change, negative = inhibition was -0.399% (inactive). Further, the max response in test [1] (setting [10]) was found to be 10.5%; in test [1] (setting [11]), 9.76%.
